# Results: the supplement of paper PMC8728848
# Only a selection was taken, and the strongest signals are over-represented in it overall.
# B1: Gal 7 (Homo sapiens) (protein)
# chain: MSNVPHKSSLPEGIRPGTVLRIRGLVPPNASRFHVNLLCGEEGGSDAALHFNPRLDTSEVVFNSKEGGSWGREERGPGVPFGRGQPFEVLIIASDDGFKAVVGDAQYHHFRHRLPLARVRLVEVGGDVQLDSVRIF
# Assays:
# Assay in all cases: glycan array binding signal (z-score within array); higher = stronger binding
# Conditions in all cases: glycan notation: IUPAC condensed, linker removed
# [1] = target: Gal(b1-4)GlcNAc(b1-3)Gal(b1-4)GlcNAc(b1-3)Gal(b1-4)GlcNAc(b1-3)Gal(b1-4)GlcNAc(b1-2)[Gal(b1-4)GlcNAc(b1-3)Gal(b1-4)GlcNAc(b1-3)Gal(b1-4)GlcNAc(b1-3)Gal(b1-4)GlcNAc(b1-6)]Man(a1-6)[Gal(b1-4)GlcNAc(b1-3)Gal(b1-4)GlcNAc(b1-3)Gal(b1-4)GlcNAc(b1-3)Gal(b1-4)GlcNAc(b1-2)Man(a1-3)]Man(b1-4)GlcNAc(b1-4)[Fuc(a1-6)]GlcNAc
# Outline: (§1)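 From the Consortium for Functional Glycomics database, 3228 arrays were curated, keeping only those whose protein sequence was available. Binding is given as a within-array Z-score averaged across arrays sharing a protein sequence and across linkers. Negative Z-scores can be read as non-binding.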
# [2] = target: Gal(b1-4)GlcNAc(b1-3)Gal(b1-4)GlcNAc(b1-3)Gal(b1-4)GlcNAc(b1-3)Gal(b1-4)GlcNAc(b1-3)Gal(b1-4)GlcNAc(b1-2)Man(a1-3)[Gal(b1-4)GlcNAc(b1-3)Gal(b1-4)GlcNAc(b1-3)Gal(b1-4)GlcNAc(b1-3)Gal(b1-4)GlcNAc(b1-3)Gal(b1-4)GlcNAc(b1-2)Man(a1-6)]Man(b1-4)GlcNAc(b1-4)GlcNAc
# Outline: as §1
# [3] = target: Gal(b1-4)GlcNAc(b1-3)Gal(b1-4)GlcNAc(b1-3)Gal(b1-4)GlcNAc(b1-3)Gal(b1-4)GlcNAc(b1-3)Gal(b1-4)GlcNAc(b1-2)Man(a1-3)[Gal(b1-4)GlcNAc(b1-3)Gal(b1-4)GlcNAc(b1-3)Gal(b1-4)GlcNAc(b1-3)Gal(b1-4)GlcNAc(b1-3)Gal(b1-4)GlcNAc(b1-2)Man(a1-6)]Man(b1-4)GlcNAc(b1-4)[Fuc(a1-6)]GlcNAc
# Outline: as §1
# [4] = target: Gal(b1-4)GlcNAc(b1-3)Gal(b1-4)GlcNAc(b1-3)Gal(b1-4)GlcNAc(b1-3)Gal(b1-4)GlcNAc(b1-3)Gal(b1-4)GlcNAc(b1-2)[Gal(b1-4)GlcNAc(b1-3)Gal(b1-4)GlcNAc(b1-3)Gal(b1-4)GlcNAc(b1-3)Gal(b1-4)GlcNAc(b1-3)Gal(b1-4)GlcNAc(b1-6)]Man(a1-6)[Gal(b1-4)GlcNAc(b1-3)Gal(b1-4)GlcNAc(b1-3)Gal(b1-4)GlcNAc(b1-3)Gal(b1-4)GlcNAc(b1-3)Gal(b1-4)GlcNAc(b1-2)Man(a1-3)]Man(b1-4)GlcNAc(b1-4)[Fuc(a1-6)]GlcNAc
# Outline: as §1
# [5] = target: Gal(b1-4)GlcNAc(b1-3)Gal(b1-4)GlcNAc(b1-3)GalNAc
# Outline: as §1
# [6] = target: Gal3S(b1-3)GalNAc
# Outline: as §1
# [7] = target: Gal3S(b1-4)Glc6S
# Outline: as §1
# [8] = target: Gal3S(b1-4)[Fuc(a1-3)]GlcNAc
# Outline: as §1
# [9] = target: Gal6S(b1-3)GlcNAc
# Outline: as §1
# [10] = target: GalNAc(b1-3)Gal(a1-6)Gal(b1-4)Glc
# Outline: as §1
# [11] = target: GlcA(b1-6)Gal
# Outline: as §1
# [12] = target: GlcNAc(b1-2)Man(a1-3)[GlcNAc(b1-2)Man(a1-6)]Man(b1-4)GlcNAc(b1-4)GlcNAc
# Outline: as §1
# [13] = target: GlcNAc(b1-2)[GlcNAc(b1-4)]Man(a1-3)[GlcNAc(b1-4)][GlcNAc(b1-2)Man(a1-6)]Man(b1-4)GlcNAc(b1-4)GlcNAc
# Outline: as §1
# [14] = target: GlcNAc(b1-2)[GlcNAc(b1-4)]Man(a1-3)[GlcNAc(b1-4)][GlcNAc(b1-2)[GlcNAc(b1-6)]Man(a1-6)]Man(b1-4)GlcNAc(b1-4)GlcNAc
# Outline: as §1
# [15] = target: GlcNAc(b1-2)[GlcNAc(b1-6)]Man(a1-6)[GlcNAc(b1-2)Man(a1-3)]Man(b1-4)GlcNAc(b1-4)GlcNAc
# Outline: as §1
# [16] = target: GlcNAc(b1-3)Gal(b1-4)GlcNAc(b1-3)Gal(b1-4)GlcNAc(b1-3)Gal(b1-4)GlcNAc(b1-2)[GlcNAc(b1-3)Gal(b1-4)GlcNAc(b1-3)Gal(b1-4)GlcNAc(b1-3)Gal(b1-4)GlcNAc(b1-6)]Man(a1-6)[GlcNAc(b1-3)Gal(b1-4)GlcNAc(b1-3)Gal(b1-4)GlcNAc(b1-3)Gal(b1-4)GlcNAc(b1-2)Man(a1-3)]Man(b1-4)GlcNAc(b1-4)[Fuc(a1-6)]GlcNAc
# Outline: as §1
# [17] = target: GlcNAc(b1-3)Gal(b1-4)GlcNAc(b1-3)Gal(b1-4)GlcNAc(b1-3)Gal(b1-4)GlcNAc(b1-3)Gal(b1-4)GlcNAc(b1-2)Man(a1-3)[GlcNAc(b1-3)Gal(b1-4)GlcNAc(b1-3)Gal(b1-4)GlcNAc(b1-3)Gal(b1-4)GlcNAc(b1-3)Gal(b1-4)GlcNAc(b1-2)Man(a1-6)]Man(b1-4)GlcNAc(b1-4)[Fuc(a1-6)]GlcNAc
# Outline: as §1
# [18] = target: GlcNAc(b1-3)Gal(b1-4)GlcNAc(b1-3)Gal(b1-4)GlcNAc(b1-3)Gal(b1-4)GlcNAc(b1-3)Gal(b1-4)GlcNAc(b1-2)[GlcNAc(b1-3)Gal(b1-4)GlcNAc(b1-3)Gal(b1-4)GlcNAc(b1-3)Gal(b1-4)GlcNAc(b1-3)Gal(b1-4)GlcNAc(b1-6)]Man(a1-6)[GlcNAc(b1-3)Gal(b1-4)GlcNAc(b1-3)Gal(b1-4)GlcNAc(b1-3)Gal(b1-4)GlcNAc(b1-3)Gal(b1-4)GlcNAc(b1-2)Man(a1-3)]Man(b1-4)GlcNAc(b1-4)[Fuc(a1-6)]GlcNAc
# Outline: as §1
# [19] = target: GlcNAc(b1-3)[GlcNAc(b1-6)]GlcNAc
# Outline: as §1
# [20] = target: Man(a1-2)Man(a1-2)Man(a1-3)[Man(a1-2)Man(a1-6)[Man(a1-3)]Man(a1-6)]Man(b1-4)GlcNAc(b1-4)GlcNAc
# Outline: as §1
# [21] = target: Man(a1-2)Man(a1-6)[Man(a1-3)]Man(a1-6)[Man(a1-2)Man(a1-2)Man(a1-3)]Man(b1-4)GlcNAc(b1-4)GlcNAc
# Outline: as §1
# [22] = target: Man(a1-3)[Man(a1-6)]Man(a1-6)[Man(a1-2)Man(a1-3)]Man(b1-4)GlcNAc(b1-4)GlcNAc
# Outline: as §1
# [23] = target: Neu5Ac(a2-3)Gal(b1-3)[Fuc(a1-4)]GlcNAc(b1-3)Gal(b1-4)[Fuc(a1-3)]GlcNAc
# Outline: as §1
# [24] = target: Neu5Ac(a2-3)Gal(b1-4)GlcNAc(b1-2)Man(a1-3)[GlcNAc(b1-2)Man(b1-4)GlcNAc(b1-2)Man(a1-6)]Man(b1-4)GlcNAc(b1-4)GlcNAc
# Outline: as §1
# [25] = target: Neu5Ac(a2-3)Gal(b1-4)GlcNAc(b1-3)Gal(b1-4)GlcNAc(b1-3)GalNAc
# Outline: as §1
# [26] = target: Neu5Ac(a2-3)Gal(b1-4)[Fuc(a1-3)]GlcNAc
# Outline: as §1
# [27] = target: Neu5Ac(a2-3)[GalNAc(b1-4)]Gal(b1-4)GlcNAc
# Outline: as §1
# [28] = target: Neu5Ac(a2-6)Gal(b1-4)GlcNAc(b1-2)[Neu5Ac(a2-6)Gal(b1-4)GlcNAc(b1-6)]Man(a1-6)[Neu5Ac(a2-6)Gal(b1-4)GlcNAc(b1-2)Man(a1-3)][GlcNAc(b1-4)]Man(b1-4)GlcNAc(b1-4)GlcNAc
# Outline: as §1
# [29] = target: Neu5Ac(a2-8)Neu5Ac(a2-8)Neu5Ac(a2-3)Gal(b1-4)Glc
# Outline: as §1
binder,measurement,setting,value
B1,glycan array binding signal (z-score),[1],5.2
same,glycan array binding signal (z-score),[2],4.95
same,glycan array binding signal (z-score),[3],4.93
same,glycan array binding signal (z-score),[4],5.14
same,glycan array binding signal (z-score),[5],-0.127
same,glycan array binding signal (z-score),[6],0.538
same,glycan array binding signal (z-score),[7],2.04
same,glycan array binding signal (z-score),[8],-0.312
same,glycan array binding signal (z-score),[9],-0.324
same,glycan array binding signal (z-score),[10],-0.319
same,glycan array binding signal (z-score),[11],-0.332
same,glycan array binding signal (z-score),[12],-0.324
same,glycan array binding signal (z-score),[13],-0.311
same,glycan array binding signal (z-score),[14],-0.33
same,glycan array binding signal (z-score),[15],-0.2
same,glycan array binding signal (z-score),[16],5.04
same,glycan array binding signal (z-score),[17],4.94
same,glycan array binding signal (z-score),[18],5.06
same,glycan array binding signal (z-score),[19],-0.33
same,glycan array binding signal (z-score),[20],-0.333
same,glycan array binding signal (z-score),[21],-0.185
same,glycan array binding signal (z-score),[22],-0.158
same,glycan array binding signal (z-score),[23],-0.197
same,glycan array binding signal (z-score),[24],-0.355
same,glycan array binding signal (z-score),[25],-0.259
same,glycan array binding signal (z-score),[26],-0.305
same,glycan array binding signal (z-score),[27],-0.248
same,glycan array binding signal (z-score),[28],-0.274
same,glycan array binding signal (z-score),[29],-0.015
